The source of these data is PubChem BioAssay (EPA / NIEHS).

Holding throughout (conditions): primary human HUVEC with PBMC; actives raise or lower the signal
A short description of assay [1]: BSK_LPS_PGE2: BioMAP Diversity Plus: LPS Assay for Prostaglandin E2 (PGE2) Biomarker Activity (AID 2283082). Put shortly: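 PGE2 release measured by ELISA in an LPS-activated co-culture of human umbilical vein endothelial cells and peripheral blood mononuclear cells, read at 24 h post-dosing. DMSO served as baseline for bidirectional curve fitting.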
Read-out in assay [2]: Macrophage colony-stimulating factor (MCSF), CSF1 (gene 1435)
The experiment in a line: BSK_LPS_MCSF: BioMAP Diversity Plus: LPS Assay for Macrophage colony-stimulating factor (MCSF) Biomarker Activity (AID 2283083). The essentials:
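ELISA readout of M-CSF after 24 h compound exposure in a human endothelial/PBMC co-culture. Activity, in either direction, is fitted relative to DMSO vehicle.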

Read-out in assay [3]: Tissue Factor, F3 (gene 2152)
The experiment in a line: BSK_LPS_TissueFactor: BioMAP Diversity Plus: LPS Assay for Tissue Factor Biomarker Activity (AID 2283084). The essentials: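 ELISA signal for cell-surface Tissue Factor (CD142) was read 24 h after compound dosing of an LPS-stimulated human endothelial–PBMC primary co-culture. Gain or loss of signal was scored relative to DMSO.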

Read-out in assay [4]: Tumor necrosis factor (Homo sapiens) (UniProt P01375)
The experiment in a line: BSK_LPS_TNFa: BioMAP Diversity Plus: LPS Assay for Tumour Necrosis Factor alpha (TNFa) Biomarker Activity (AID 2283085).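 For AC50: TNFa protein level quantified by ELISA in the co-culture.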 Put shortly:
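TNFa was quantified by ELISA in LPS-activated co-cultures of human endothelial cells and PBMC, 24 h post-dosing. Both increases and decreases versus DMSO were fitted.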

Read-out in assay [5]: Vascular cell adhesion molecule 1 (VCAM1), VCAM1 (gene 7412)
The experiment in a line: BSK_LPS_VCAM1: BioMAP Diversity Plus: LPS Assay for Vascular cell adhesion molecule 1 (VCAM1) Biomarker Activity (AID 2283086). The essentials:
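VCAM-1 quantified by ELISA in an LPS-activated co-culture of human endothelial cells and peripheral blood mononuclear cells, read 24 h post-treatment. Fitted in both directions versus DMSO; parallel SRB staining flags overt cytotoxicity.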

Read-out in another assay: CD38, CD38 (gene 952)
The experiment in a line: BSK_SAg_CD38: BioMAP Diversity Plus: SAg Assay for CD38 Biomarker Activity (AID 2283087). Put shortly: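 CD38 quantified by ELISA (fluorescence) in a superantigen-activated endothelial cell–PBMC co-culture at 24 h post-dose. Activity fitted in both directions relative to DMSO; parallel SRB and Alamar Blue cytotoxicity read-outs.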

Read-out in another assay: CD69, CD69 (gene 969)
The experiment in a line: BSK_SAg_CD69: BioMAP Diversity Plus: SAg Assay for CD69 Biomarker Activity (AID 2283089).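 For AC50: cell surface CD69 protein quantified by ELISA with fluorescence detection.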 Put shortly: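 Primary human vascular co-culture (umbilical vein endothelium with peripheral blood mononuclear cells) exposed to test chemical for 24 h. CD69 levels quantified by fluorescence ELISA; DMSO served as negative control for bidirectional fitting.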

Read-out in assay [6]: Monocyte Chemoattractant Protein-1 (MCP1), CCL2 (gene 6347)
The experiment in a line: BSK_SAg_MCP1: BioMAP Diversity Plus: SAg Assay for Monocyte Chemoattractant Protein-1 (MCP1) Biomarker Activity (AID 2283090). Put shortly: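 Values derive from bidirectional fitting of ELISA-measured MCP1 against DMSO controls. Readings were taken 24 h after dosing human vascular endothelial cells co-cultured with peripheral blood mononuclear cells under superantigen stimulation.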

Read-out in assay [7]: E-selectin (Homo sapiens) (UniProt P16581)
The experiment in a line: BSK_SAg_Eselectin: BioMAP Diversity Plus: SAg Assay for Eselectin Biomarker Activity (AID 2283091). The essentials: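 Co-culture: HUVEC + PBMC. Dose compound; 24 h. ELISA for E-selectin. Bidirectional fit vs DMSO.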

Read-out in a further assay: CD40, CD40 (gene 958)
The experiment in a line: BSK_SAg_CD40: BioMAP Diversity Plus: SAg Assay for CD40 Biomarker Activity (AID 2283088). The essentials:
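Compounds were dosed onto a human primary endothelial–PBMC co-culture, and after 24 h CD40 was quantified by ELISA using a fluorescence signal. Activity in either direction was fitted relative to DMSO.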

Active and inactive are the calls of the source. Rule for the calls: active = hit-call score of the fitted dose curve at least 0.9, where 1 is the maximum; inactive = score below 0.9.

Chain of Tumor necrosis factor (Homo sapiens) (P01375 whole entry, looked up): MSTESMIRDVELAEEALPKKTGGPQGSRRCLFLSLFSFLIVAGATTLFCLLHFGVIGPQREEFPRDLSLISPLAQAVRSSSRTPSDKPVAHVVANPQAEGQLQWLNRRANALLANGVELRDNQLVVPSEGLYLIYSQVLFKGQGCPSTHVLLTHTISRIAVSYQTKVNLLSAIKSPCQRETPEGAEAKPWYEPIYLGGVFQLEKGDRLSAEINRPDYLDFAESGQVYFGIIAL
Chain of E-selectin (Homo sapiens) (P16581 whole entry, looked up): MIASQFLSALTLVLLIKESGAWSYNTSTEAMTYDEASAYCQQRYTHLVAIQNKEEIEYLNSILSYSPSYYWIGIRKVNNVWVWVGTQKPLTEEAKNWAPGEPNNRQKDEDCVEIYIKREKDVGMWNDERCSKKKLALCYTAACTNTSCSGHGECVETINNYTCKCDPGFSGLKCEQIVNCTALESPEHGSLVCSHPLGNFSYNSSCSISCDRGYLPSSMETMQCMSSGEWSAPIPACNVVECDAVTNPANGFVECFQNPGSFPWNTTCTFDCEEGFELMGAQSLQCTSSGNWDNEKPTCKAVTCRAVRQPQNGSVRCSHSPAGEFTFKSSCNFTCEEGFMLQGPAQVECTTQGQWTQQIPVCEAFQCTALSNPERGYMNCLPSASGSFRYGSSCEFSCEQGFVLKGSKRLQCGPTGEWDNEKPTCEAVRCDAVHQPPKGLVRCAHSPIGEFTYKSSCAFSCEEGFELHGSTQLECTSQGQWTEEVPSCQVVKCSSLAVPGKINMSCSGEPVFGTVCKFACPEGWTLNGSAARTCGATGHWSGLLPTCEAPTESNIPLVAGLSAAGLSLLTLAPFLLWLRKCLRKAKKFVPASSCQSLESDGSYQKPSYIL

The AC50 is the concentration at which the activity in the assay is half-maximal. Turning to `Cc1ccc(-c2cc(C(F)(F)F)nn2-c2ccc(S(N)(=O)=O)cc2)cc1`, the AC50 in [1] is 0.288 µM (active); in [2], 29.7 µM (active); in [3], 30.7 µM (active); in assay [4], 30.9 µM (active); in [5], 31.7 µM (active); with CD38, CD38 (gene 952), 30.2 µM (active). Further, the concentration at half-maximal activity (AC50) was 26.9 µM (active) with CD69, CD69 (gene 969); 30.5 µM (active) in [6]; 29.4 µM (active) in [7].

In the case of `CCCCCCCCCCCCCCCCO`, the outcome in assay [1] was “inactive”; in assay [2], “inactive”; in assay [3], “inactive”; in assay [4], “inactive”; in assay [5], “inactive”; in the assay with CD38, CD38 (gene 952), “inactive”. Also, the outcome with CD40, CD40 (gene 958) is “inactive”; with CD69, CD69 (gene 969) it was “inactive”; in assay [6], “inactive”; in [7], “inactive”.

For `Nc1nc(Cl)nc2c1ncn2[C@H]1C[C@H](O)[C@@H](CO)O1`, the outcome in assay [1] was “inactive”; in assay [5] it was “inactive”; in the assay with CD38, CD38 (gene 952) it was “inactive”. Moreover, the AC50 was 1.08 µM (active) in assay [2]; 3.37 µM (active) in [3]; 5.4 µM (active) in assay [4]; 1.6 µM (active) with CD40, CD40 (gene 958); 4.31 µM (active) with CD69, CD69 (gene 969); 3.09 µM (active) in assay [6]. For the same molecule, the AC50 in [7] was 9.32 µM (active).

As for `Cc1occc(=O)c1O`, the outcome in assay [1] was “inactive”; in assay [2], “inactive”; in assay [3] it was “inactive”; in assay [4], “inactive”; in assay [5], “inactive”; with CD38, CD38 (gene 952), “inactive”. Moreover, the outcome was “inactive” with CD40, CD40 (gene 958); “inactive” with CD69, CD69 (gene 969); “inactive” in assay [6]; “inactive” in assay [7].

As for `CCN(CC)CCOc1ccc(C(=C(Cl)c2ccccc2)c2ccccc2)cc1`, the AC50 is 8.26 µM (active) in assay [1]; 9.21 µM (active) in [2]; 29.8 µM (active) in assay [3]; 11.8 µM (active) in [4]; 13.2 µM (active) in assay [5]; 8.84 µM (active) with CD38, CD38 (gene 952). Further, the AC50 is 11 µM (active) in the assay with CD40, CD40 (gene 958); 12.4 µM (active) with CD69, CD69 (gene 969); 11.2 µM (active) in assay [6]; 13.5 µM (active) in assay [7].

Consider `C=CCCCCCCCCCCCC`, for which the outcome in assay [1] is “inactive”; in [2], “inactive”; in assay [3], “inactive”; in assay [4], “inactive”; in [5], “inactive”; with CD38, CD38 (gene 952), “inactive”. For the same molecule, the outcome in the assay with CD40, CD40 (gene 958) was “inactive”; in the assay with CD69, CD69 (gene 969), “inactive”; in [6], “inactive”; in assay [7] it was “inactive”.

`Cn1cnc2c1c(=O)[nH]c(=O)n2C`: the outcome in [1] was “inactive”; in assay [2] it was “inactive”; in [3], “inactive”; in assay [4], “inactive”; in [5] it was “inactive”; with CD38, CD38 (gene 952), “inactive”. Further, the outcome with CD69, CD69 (gene 969) was “inactive”; in assay [6] it was “inactive”; in assay [7], “inactive”.

As for `CCCCCCCCCC[N+](C)(C)[O-]`, the outcome in assay [1] was “inactive”; in [2], “inactive”; in assay [3], “inactive”; in assay [4], “inactive”; with CD38, CD38 (gene 952), “inactive”; with CD40, CD40 (gene 958), “inactive”. The outcome was “inactive” in the assay with CD69, CD69 (gene 969); “inactive” in [6]; “inactive” in assay [7]. Moreover, the AC50 in assay [5] was 35.5 µM (active).

As to `CSc1ccc(Oc2ccc(S(N)(=O)=O)cc2CN(C)C)cc1C`, the outcome in assay [1] is “inactive”; in [2], “inactive”; in assay [3] it was “inactive”; in assay [4], “inactive”; in [5], “inactive”; with CD38, CD38 (gene 952), “inactive”. Besides, the outcome in the assay with CD40, CD40 (gene 958) is “inactive”; in the assay with CD69, CD69 (gene 969) it was “inactive”; in assay [6], “inactive”; in [7] it was “inactive”.

As for `CC(=O)S[C@H](C(=O)N[C@H]1Cc2ccccc2[C@H]2CCC[C@@H](C(=O)O)N2C1=O)C(C)C`, the outcome in assay [1] is “inactive”; in [2], “inactive”; in assay [3], “inactive”; in assay [4], “inactive”; in assay [5], “inactive”; in the assay with CD38, CD38 (gene 952), “inactive”. Moreover, the outcome with CD69, CD69 (gene 969) was “inactive”; in [6] it was “inactive”; in [7], “inactive”.

As to `COc1ccc(C(=O)Nc2nc3ccccc3c(NCc3ccccc3)c2C#N)cc1`, the outcome in assay [1] is “inactive”; in [3], “inactive”; in assay [4] it was “inactive”; in the assay with CD38, CD38 (gene 952), “inactive”; in the assay with CD40, CD40 (gene 958), “inactive”; with CD69, CD69 (gene 969), “inactive”. Also, the result in assay [6] and in assay [7] was inactive. Further, in [2], the AC50 was 3.97 µM (active).
